Hits are enriched below; roughly 2.3% of the tested compounds scored in any of these assays.
U2OS ROS induce: inducers of reactive oxygen species in cancer cells; hit rate 2% among 46,000; U2OS ROS induction, H2DCF-DA fluorescence; ROS induction (% of piperlongumine), % at 10 µM; in the data active = ROS induction above about 79%, passing the limit was not always enough
YB-1 expression: YB-1 expression inhibition | U2OS, qRT-PCR YB-1 vs CDIP delta delta Cp, 16 h; active compounds read high; zero = DMSO, each unit about twofold | delta delta Cp (YB-1 minus CDIP) (test concentration not listed) | hit rate 0.37% among 30,000 | AID 434959;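 active = delta delta Cp rounded down to an integer at or above 3, about 3 SD of DMSO wells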;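 also: higher means less YB-1 transcript or more CDIP transcript relative to DMSO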
Large screens that a line does not name were inactive.

COc1ccc(/C=C/C(=O)O[C@H]2[C@H](O[C@H]3[C@@H]4C=CO[C@@H](O[C@@H]5O[C@H](CO)[C@@H](O)[C@H](O)[C@H]5O)[C@@H]4[C@@]4(CO)O[C@@H]34)O[C@@H](C)[C@H](O)[C@H]2OC(C)=O)cc1	YB-1 expression 10.3
O=C1O[C@@H](c2ccccc2)[C@@H](c2ccccc2)N2[C@@H](c3ccc(OCCO)cc3)[C@]3(C(=O)Nc4ccc(C#CC5(O)CCCCCC5)cc43)[C@@H](C(=O)N3CCCCCCC3)[C@H]12	U2OS ROS induce 135.2
CCOc1cc(/C=C2\Sc3ccccc3C2=O)cc(I)c1O	U2OS ROS induce 95.8 (no result: YB-1 expression)
CCN(CC)c1ncc2c(NCc3ccccc3)nc(SCc3ccccc3)nc2n1	U2OS ROS induce 129.2
COc1ccc(/C=C/C(=O)O[C@@H]2[C@@H](O)[C@H](C)O[C@@H](O[C@H]3[C@@H]4C=CO[C@@H](O[C@H]5O[C@@H](CO)[C@H](O)[C@@H](O)[C@@H]5O)[C@@H]4[C@@]4(CO)O[C@@H]34)[C@@H]2OC(C)=O)cc1	none
Cc1ccc2oc(-c3cc(NC(=O)c4ncn[nH]4)ccc3O)nc2c1	U2OS ROS induce 146.5 (no result: YB-1 expression)
COc1ccc(CCNC(=O)c2ccc3c(c2)NC(=O)/C(=C\c2ccc(C)cc2)S3)cc1OC	none (no result: YB-1 expression)
Cc1cc(C(=O)Nc2cccc3c2O[C@H](CN(C)Cc2ccc(-c4ccccc4)cc2)[C@@H](C)CN([C@H](C)CO)C3=O)n(C)n1	U2OS ROS induce 195.5
CN(Cc1ccccc1)C(=O)CSc1nc(NCc2ccc(Cl)cc2)c2ccccc2n1	none (no result: YB-1 expression)
COC(=O)CCCCCCC(=O)N/N=C/c1cc(OC)c(OC)cc1[N+](=O)[O-]	U2OS ROS induce 118.5
Cc1ccc(S(=O)(=O)Nc2ccc3c(c2)C(=O)N([C@H](C)CO)C[C@H](C)[C@@H](CN(C)S(=O)(=O)c2ccc(C)cc2)OCCCC[C@@H](C)O3)cc1	none
O=C1O[C@@H](c2ccccc2)[C@@H](c2ccccc2)N2[C@@H](c3ccc(OCCO)cc3)[C@]3(C(=O)Nc4ccc(C#CC5=CCCCC5)cc43)[C@@H](C(=O)N3CCN(c4ncccn4)CC3)[C@H]12	none
Cc1[nH][nH]c(=O)c1C(c1ccncc1)C(C#N)C#N (configuration not stated)	none (no result: YB-1 expression)
CC(C)NC(=O)C(C)n1c2ccccc2c2cnn(C)c(=O)c21 (configuration not stated)	none (no result: YB-1 expression)
CCC1Oc2ccc(Cl)cc2N(CC(=O)NCCc2ccccc2)C1=O (configuration not stated)	none (no result: YB-1 expression)
COc1ccc(-c2[nH]ncc2CN2CCC(c3ccccc3OC)CC2)cc1	none (no result: YB-1 expression)
C=CCNC(=O)[C@H]1[C@@H]2C(=O)O[C@@H](c3ccccc3)[C@@H](c3ccccc3)N2[C@@H](c2ccccc2OCCO)[C@]12C(=O)N(C(=O)OCCOC)c1ccc(C#CC3(O)CCCCCC3)cc12	U2OS ROS induce 95
CC1=CC(C)(C)N(C(=O)/C=C/c2ccccc2)c2ccc(C)cc21	none (no result: YB-1 expression)
C[C@@H]1CN([C@@H](C)CO)C(=O)c2cc(NC(=O)Cc3cn(C)c4ccccc34)ccc2O[C@H]1CN(C)Cc1ccc(-c2ccccc2)cc1	none
CC(=O)Nc1ccc(S(=O)(=O)NC(C)C)cc1	none (no result: YB-1 expression)
CC(C)Cn1c(SCc2ccccc2)nnc1-c1ccncc1	none (no result: YB-1 expression)
COc1ccc(NC(=O)Nc2ccc3c(c2)CC(=O)N([C@H](C)CO)C[C@@H](C)[C@H](CN(C)Cc2ccc(C(F)(F)F)cc2)O3)cc1	none
CCOC(=O)CC(=O)c1ccn(C)n1	none (no result: YB-1 expression)
C[C@@H]1CN([C@H](C)CO)C(=O)Cc2cc(N(C)C)ccc2O[C@@H]1CN(C)C(=O)NC1CCCCC1	U2OS ROS induce 108
C[C@H](CO)N1C[C@H](C)[C@H](CN(C)C(=O)Nc2ccc(F)cc2)Oc2c(NC(=O)Nc3ccccc3)cccc2C1=O	none
Cc1ccc(S(=O)(=O)NC(C)C(=O)Nc2ccccc2F)cc1 (configuration not stated)	none (no result: YB-1 expression)
C[C@@H]1CN([C@H](C)CO)C(=O)c2cc(NC(=O)Nc3cccc4ccccc34)ccc2O[C@@H]1CN(C)C(=O)Nc1ccccc1	U2OS ROS induce 84.5
C[C@@H]1CCCCO[C@@H](CN(C)S(=O)(=O)c2ccccc2)[C@@H](C)CN([C@H](C)CO)C(=O)c2cc(NC(=O)c3ccccc3)ccc2O1	U2OS ROS induce 131.9
O=C1O[C@H](c2ccccc2)[C@H](c2ccccc2)N2[C@H]1[C@@H](C(=O)N1CCCCCCC1)[C@]1(C(=O)Nc3ccc(C#CC4=CCCCC4)cc31)[C@H]2c1ccc(OCCO)cc1	U2OS ROS induce 100.4
COc1ccc(-n2c(=O)c(C#N)cc3c(=O)n4ccccc4nc32)cc1Cl	none (no result: YB-1 expression)
Cc1nc2c(c(C)nn2C(C)(C)C)c(C)c1CCC(=O)NCCCc1ccccc1	none (no result: YB-1 expression)
O=c1c2ccccc2nc(SCc2ccc(Cl)cc2)n1CC1COc2ccccc2O1 (configuration not stated)	none (no result: YB-1 expression)
Cc1cccc(-c2nc3sc4c(c3c(=O)[nH]2)CCCC4)c1	none (no result: YB-1 expression)
CCOC(=O)CSc1nc(Nc2ccc(OC)cc2)c2cnc(N(CC)CC)nc2n1	U2OS ROS induce inconclusive
COc1ccc(NC(=O)C2CCCCN2/N=C/c2ccc(OC)c(OCC(C)C)c2)cc1OC (configuration not stated)	none (no result: YB-1 expression)
Cc1c(-c2ccccc2)nc2sc3c(c2c1N)CCCC3	U2OS ROS induce 92 (no result: YB-1 expression)
Cc1ccc(S(=O)(=O)N[C@@H](Cc2ccccc2)C(=O)CCl)cc1	U2OS ROS induce 79
COC(=O)CN1C(=O)/C(=C\c2ccc(O)cc2)SC1=S	none (no result: YB-1 expression)
Cc1ccc(S(=O)(=O)c2ccc(C)cc2)cc1	none
O=C(NCc1cccnc1)c1cc(-c2cccc(Br)c2)nc2ccccc12	none (no result: YB-1 expression)
COc1ccc(CN(C)C[C@@H]2Oc3ccc(NC(=O)Nc4ccc(C(F)(F)F)cc4)cc3CC(=O)N([C@H](C)CO)C[C@@H]2C)cc1	YB-1 expression 9.7
O=C(c1ccc(CSc2nc3ccncc3n2Cc2ccc(F)cc2)cc1)N1CCCCC1	none (no result: YB-1 expression)
COc1cc(O)c2c(=O)cc(-c3ccccc3)oc2c1OC	none
Cc1nc2c3ccccc3n3c(CCCC(=O)NC4CCCCC4)nnc3n2n1	none (no result: YB-1 expression)
O=C(CN1C(C(=O)c2ccccc2)C(=O)c2ccccc2S1(=O)=O)c1ccccc1 (configuration not stated)	none (no result: YB-1 expression)
C[C@@H]1CN([C@H](C)CO)C(=O)c2cc(NC(=O)Cc3cn(C)c4ccccc34)ccc2O[C@H]1CN(C)Cc1ccc2c(c1)OCO2	none
C[C@@H]1O[C@@H](O[C@H]2[C@@H]3C=CO[C@@H](O[C@@H]4O[C@H](CO)[C@@H](O)[C@H](O)[C@H]4O)[C@@H]3[C@@]3(CO)O[C@@H]23)[C@H](O)[C@H](OC(=O)/C=C/c2ccc(O)cc2)[C@H]1O	U2OS ROS induce 87.5
CCOc1cc(/C=C2\SC(=O)N(Cc3ccc(F)cc3)C2=O)ccc1O	none (no result: YB-1 expression)
COc1ccc(CCn2c(=S)[nH]c3c(sc4ccccc43)c2=O)cc1OC	none (no result: YB-1 expression)
Cc1ccc2c(Sc3ccc(Cl)cc3)c(C(=O)O)[nH]c2c1	none (no result: YB-1 expression)
COc1ccc(OCC(=O)Nc2ccc(-c3nc4cc(C)ccc4o3)cc2)cc1	none (no result: YB-1 expression)
Cc1ccc(S(=O)(=O)N(C)C[C@@H]2OCCCC[C@@H](C)Oc3ccc(NS(=O)(=O)c4ccc(Cl)cc4)cc3C(=O)N([C@H](C)CO)C[C@@H]2C)cc1	U2OS ROS induce 110.7
COc1ccc(NC(=O)Nc2ccc3c(c2)CC(=O)N([C@@H](C)CO)C[C@@H](C)[C@@H](CN(C)C(=O)NC2CCCCC2)O3)cc1	none
C=CCn1c(=O)c2c(C)c(C)sc2n2c(Nc3ccc(C(=O)OCC)cc3)nnc12	U2OS ROS induce 194
O=C(Nc1ccccc1Br)c1ccccc1Oc1ccccc1	none (no result: YB-1 expression)
COC(=O)/C=C/S(=O)(=O)c1ccc(NC(C)=O)cc1	U2OS ROS induce 121.0
C[C@H](CO)N1C[C@H](C)[C@@H](CN(C)Cc2ccc(-c3ccccc3)cc2)Oc2c(NC(=O)c3ccncc3)cccc2C1=O	U2OS ROS induce 149.1
O=c1cc(N2CCOCC2)oc2c1ccc1ccccc12	none
C[C@@H]1CCCCO[C@@H](CN(C)C(=O)CCCN(C)C)[C@@H](C)CN([C@H](C)CO)C(=O)c2cc(NS(=O)(=O)c3ccccc3)ccc2O1	none

Compound activity: PubChem, Broad Institute
